From PubChem BioAssay (EPA / NIEHS)
Activity calls are given as the source filed them. The calls were made as follows: active = hit-call score of the fitted dose curve at least 0.9, where 1 is the maximum; inactive = score below 0.9.

Each compound was assayed on TIMP1, TIMP1 (gene 7076) (assay: LTEA_HepaRG_TIMP1: Life Technologies and Expression Analysis (LTEA) Assay for TIMP1 using HepaRG (AID 2283534;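 as to outcome: TaqMan qRT-PCR signal normalized to ACTB GAPDH and POLR2A housekeeping genes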)). Details: mRNA level, 48 h; actives raise or lower the signal.
Method in brief: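 Differentiated human HepaRG cells in serum-free induction medium were exposed 48 h to chemicals (8 half-log concentrations, top 100 uM, 0.5% DMSO). TIMP1 mRNA was quantified by TaqMan qRT-PCR, normalized to ACTB/GAPDH/POLR2A; bidirectional fit versus DMSO.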

Row | SMILES | outcome | AC50
1 | CCCCCCCCCCCCCCC | inactive | –
2 | N=C(N)c1ccc(OCCCCCOc2ccc(C(=N)N)cc2)cc1 | – | 43.8 µM (active)
3 | CCC(C)c1ccccc1O (stereo unspecified) | inactive | –
4 | O=C(CCCN1CCC(O)(c2ccc(Cl)cc2)CC1)c1ccc(F)cc1 | inactive | –
5 | CCCCCCCCCCCCOS(=O)(=O)O | inactive | –
6 | CC(=O)Nc1ccc(O)cc1 | inactive | –
7 | OCC(CO)(CBr)CBr | inactive | –
8 | CCCCC=O | inactive | –
9 | CCCCc1oc2ccccc2c1C(=O)c1cc(I)c(OCCN(CC)CC)c(I)c1 | inactive | –
10 | CN(Cc1cnc2nc(N)nc(N)c2n1)c1ccc(C(=O)N[C@@H](CCC(=O)O)C(=O)O)cc1 | inactive | –
11 | CS(=O)(=O)c1ccc([C@@H](CC2CCCC2)C(=O)Nc2cnccn2)cc1Cl | inactive | –
12 | O=C1NS(=O)(=O)c2ccccc21 | inactive | –
13 | Cc1[nH]nc2c1N=C(c1ccccc1Cl)c1cc([N+](=O)[O-])ccc1N2 | – | 2.38 µM (active)
14 | CN(C)CCOC(c1ccccc1)c1ccccc1 | inactive | –
15 | CCCCC(CC)C(=O)O (stereo unspecified) | inactive | –
16 | O=C(c1ccccc1)c1ccccc1 | inactive | –

These compounds were tested on Tumor necrosis factor receptor 1 (TNFRSF1A), TNFRSF1A (gene 7132) (assay: LTEA_HepaRG_TNFRSF1A: Life Technologies and Expression Analysis (LTEA) Assay for Tumor necrosis factor receptor 1 (TNFRSF1A) using HepaRG (AID 2283535)). Details: mRNA level, 48 h; actives raise or lower the signal.
Method in brief: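 Differentiated human HepaRG cells were exposed in duplicate for 48 h in serum-free induction medium to eight concentrations (top 100 uM, half-log steps, 0.5% DMSO). TNFRSF1A mRNA was quantified by qRT-PCR, normalized to ACTB, GAPDH and POLR2A, then fitted bidirectionally against DMSO.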

Row | SMILES | outcome | AC50
17 | CCCCCCCCCCCCCCC | inactive | –
18 | N=C(N)c1ccc(OCCCCCOc2ccc(C(=N)N)cc2)cc1 | – | 30.5 µM (active)
19 | CCC(C)c1ccccc1O (stereo unspecified) | inactive | –
20 | O=C(CCCN1CCC(O)(c2ccc(Cl)cc2)CC1)c1ccc(F)cc1 | – | 82.1 µM (active)
21 | CCCCCCCCCCCCOS(=O)(=O)O | inactive | –
22 | CC(=O)Nc1ccc(O)cc1 | inactive | –
23 | OCC(CO)(CBr)CBr | inactive | –
24 | CCCCC=O | inactive | –
25 | CCCCc1oc2ccccc2c1C(=O)c1cc(I)c(OCCN(CC)CC)c(I)c1 | inactive | –
26 | CN(Cc1cnc2nc(N)nc(N)c2n1)c1ccc(C(=O)N[C@@H](CCC(=O)O)C(=O)O)cc1 | inactive | –
27 | CS(=O)(=O)c1ccc([C@@H](CC2CCCC2)C(=O)Nc2cnccn2)cc1Cl | inactive | –
28 | O=C1NS(=O)(=O)c2ccccc21 | inactive | –
29 | Cc1[nH]nc2c1N=C(c1ccccc1Cl)c1cc([N+](=O)[O-])ccc1N2 | – | 12.4 µM (active)
30 | CN(C)CCOC(c1ccccc1)c1ccccc1 | inactive | –
31 | CCCCC(CC)C(=O)O (stereo unspecified) | inactive | –
32 | O=C(c1ccccc1)c1ccccc1 | inactive | –

What follows are compounds tested on Cellular tumor antigen p53 (Homo sapiens) (UniProt P04637) (assay: LTEA_HepaRG_TP53: Life Technologies and Expression Analysis (LTEA) Assay for Tumor Protein P53 (TP53) using HepaRG (AID 2283537)). Details: mRNA level, 48 h; actives raise or lower the signal.
Cellular tumor antigen p53 (Homo sapiens), sequence (P04637 whole entry, looked up): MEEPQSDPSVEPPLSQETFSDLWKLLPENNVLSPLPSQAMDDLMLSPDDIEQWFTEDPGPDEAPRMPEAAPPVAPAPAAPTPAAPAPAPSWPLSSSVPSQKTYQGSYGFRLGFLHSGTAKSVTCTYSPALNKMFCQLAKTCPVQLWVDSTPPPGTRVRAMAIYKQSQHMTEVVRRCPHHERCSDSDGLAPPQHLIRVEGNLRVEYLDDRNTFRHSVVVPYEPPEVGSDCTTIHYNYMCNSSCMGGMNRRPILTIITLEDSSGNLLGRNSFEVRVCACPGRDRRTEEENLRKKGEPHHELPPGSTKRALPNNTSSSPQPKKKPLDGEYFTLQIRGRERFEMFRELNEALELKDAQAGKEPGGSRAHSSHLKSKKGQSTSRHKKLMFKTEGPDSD
Method in brief: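 Gain or loss of TP53 mRNA signal is scored relative to 0.5% DMSO after 48 h chemical treatment of HepaRG liver cells, tested in duplicate at eight half-log concentrations up to 100 uM.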

Row | SMILES | AC50 | outcome
33 | O=C(CCCN1CCC(O)(c2ccc(Cl)cc2)CC1)c1ccc(F)cc1 | 79.1 µM (active) | –
34 | CCCCc1oc2ccccc2c1C(=O)c1cc(I)c(OCCN(CC)CC)c(I)c1 | 66.8 µM (active) | –
35 | CS(=O)(=O)c1ccc([C@@H](CC2CCCC2)C(=O)Nc2cnccn2)cc1Cl | 61.3 µM (active) | –
36 | O=C(c1ccccc1)c1ccccc1 | – | inactive
